Hits are enriched below; roughly 13% of the tested compounds scored in any of these assays.
Pf growth 48h – Primary qHTS for delayed death inhibitors of the malarial parasite plastid, 48 hour incubation. hit rate 5.9% among 310,000. Potency, µM (highest dose often 28.7 µM), without a hit: at the highest dose activity change, negative = inhibition, most hits filed as inhibitors. P. falciparum luciferase growth in erythrocytes, 48 h. AID 504832, 2011; also: potency is read from the fitted curve at half-maximal effect
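Here the parasites carry a stable luciferase gene and grow inside erythrocytes in Albumax-based RPMI medium with compound for one erythrocytic cycle. Activity is scored as loss of luminescent signal.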
Pf growth 96h – Primary qHTS for delayed death inhibitors of the malarial parasite plastid, 96 hour incubation; P. falciparum luciferase reporter growth, 96 h; Potency, µM (top dose mostly 28.7 µM), without a hit: at the highest dose activity change, negative = inhibition, hits mostly inhibitors; hit rate 6.9% among 320,000; also: potency is read from the fitted curve at half-maximal effect
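Plates of compound plus infected erythrocytes (2% hematocrit, 0.05% parasitemia final) incubate 96 hours, 37 C, 5% CO2. Detection reagent added; reduced luminescence from the parasites' luciferase reporter flags inhibition.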
HCMV inh – qHTS Assay for inhibitors of the human cytomegalovirus (HCMV) | HFF cells, HCMV-luciferase reporter, 72 h; active compounds read low | hit rate 4.5% among 410,000 | activity change, negative = inhibition, % at 57.5 µM; in the data active = activity change below about -60%; inconclusive = no clear call, values can overlap the other calls; inactive = above about -39%
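Steps: HFFs plated, 16 h 37C; compounds added; HCMV-luciferase added to MOI 1 PFU/cell; 72 h 37C; OneGlo reagent, 5 min room temperature; luminescence read, normalized to controls.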
HCV inhibitor – qHTS Assay for Inhibitors of Hepatitis C Virus (HCV); Huh7.5.1 HCVcc-Cre infection, luciferase reporter, 44 h; Potency, µM (series often up to 41.8 µM), for the others: top-dose activity change, negative = inhibition, usual class: inhibitors; hit rate 3.4% among 340,000; also: potency is read from the fitted curve at half-maximal effect
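Cells seeded at 1,000/well and cultured 4 h, then compounds added followed by HCVcc-Cre virus (~0.5 moi). After 44 h further culture, luciferase substrate was added, plates held 15 min at room temperature, and luminescence read for 15 sec.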
* hit, by the source's call; ? = inconclusive; . = no result given. Unless noted, calls follow the shape of the dose curve; as a rule, active = well fitted inhibition curve with a large enough effect; inconclusive = small, poorly fitted or top-dose-only effect, or another doubt; inactive = no such curve, though single readings can be large or run the other way. % is scaled to controls: 0 for no effect and ±100 for the full control effect.

SMILES | Pf growth 48h | Pf growth 96h | HCMV inh | HCV inhibitor
COc1cccc(N2CC(NC(=O)c3ccc(S(=O)(=O)N4CCCC4)cc3)CC2=O)c1 (centres undefined) | . | . | -3 | .
Cc1ccc(NC(=O)CSc2nc3ccccc3c3nc(CCc4c(C)n[nH]c4C)nn23)cc1F | . | ? | ? | -2%
O=C(NCCc1c[nH]c2ccccc12)C(=O)NCC1OCCN1S(=O)(=O)c1cc(F)ccc1F (centres undefined) | ? | ? | -3 | -27%
O=C(CC(c1cccs1)N1Cc2ccccc2C1=O)Nc1ccccc1 (centres undefined) | . | . | -7 | .
O=S(=O)(c1cccs1)N1CN(C2CCCCC2)c2nc3ccccc3nc21 | 12µM* | 5.2µM* | 0 | ?
O=C(CN1CCN(S(=O)(=O)c2ccccc2)CC1)N1CCc2ccccc21 | ? | 12µM* | -37 | -18%
Cc1cccc(Nc2nc(-c3ccccc3)nc3ccccc23)c1 | . | . | -32 | .
COc1ccc(Br)cc1/C=N/Nc1ccccn1 | 10% | ? | 60 | 11µM*
Clc1ccc2nc(N3CCCCC3)[nH]c2c1 | 176% | 58% | 224 | ?
CNCCC1Sc2ccccc2Oc2ccccc21 (centres undefined) | ? | ? | -29 | 12%
COc1ccccc1CCNC(=O)C1(c2cccs2)CCOCC1 | . | . | -5 | .
CN(C)CCN(C(=O)/C=C/c1cccs1)c1nc2ccc(Br)cc2s1 | -4% | -31% | -27 | ?
COc1ccccc1NS(=O)(=O)c1cccc(NC(=O)Nc2ccc(Cl)cc2)c1 | ? | 10µM* | -85* | ?
CCOC(=O)CNC(=O)c1cc2c(=O)n3cccc(C)c3nc2n1C | . | . | -35 | .
CCC(C)(C)NC(=O)C(c1ccc(F)cc1)N(Cc1ccc(OC)cc1)C(=O)c1cnccn1 (centres undefined) | ? | ? | -66* | 4%
COc1ccc2ccccc2c1/C=N/NC(=S)Nc1cc(S(=O)(=O)N2CCOCC2)ccc1N1CCOCC1 | 5.2µM* | 1.7µM* | -34 | ?
CSc1ccc(C(=O)C2CCCN(C(=O)c3nn(C)c(=O)c4ccccc34)C2)cc1 (centres undefined) | 16% | 15% | -25 | 13µM*
CC1CCC2(CC1)NC(=O)N(NC(=O)c1cccs1)C2=O (centres undefined) | -24% | 0% | -5 | 15%
CSCCC(C(=O)Nc1c(C)cccc1C)n1c(-c2ccc(C(F)(F)F)cc2)nc2ccccc21 (centres undefined) | . | . | 26 | .
C[C@@H](C(=O)NC1CCN(Cc2ccccc2)CC1)N1C(=O)N2CCc3c([nH]c4ccccc34)[C@@]2(C)C1=O | -12% | ? | -13 | 7.9µM*
COc1cccc(C(=O)NCCSc2c(C)[nH]c3ccccc23)c1OC | ? | ? | -32 | 13µM*
CC(C)c1ccc(Nc2c(-c3ccc(N4CCOCC4)cc3)nc3ncccn23)cc1 | . | . | 0 | .
COCCN(Cc1ccco1)C(=O)c1cc2c(Cl)nc3ccc(C)cc3c2s1 | . | . | -10 | .
O=C(c1[nH]c(C(F)(F)F)nc1-c1ccccc1)N1CCN(Cc2c(F)cccc2Cl)CC1 | . | . | -30 | .
COc1cc(SC#N)ccc1N=Cc1c(C)[nH]n(-c2ccc(C)cc2C)c1=O | ? | ? | -25 | -15%
SMILES | Pf growth 48h | Pf growth 96h | HCMV inh | HCV inhibitor
Cc1ccccc1/C=C/C(=O)N1CCOCC1 | 76% | 31% | 22 | 5%
COc1cc(NC(=O)CCc2c(C)n(C)c3cc(-c4ccccc4C)nn3c2=O)cc(OC)c1OC | . | . | -37 | .
COc1ccc(Nc2nc(C)cc(C)c2C#N)c(OC)c1 | 8% | 25% | 34 | ?
COc1ccccc1CCC(=O)N1CCN(S(=O)(=O)c2cc(C(F)(F)F)ccc2Cl)CC1 | ? | 3.7µM* | ? | ?
COc1cc(C=C(c2nc3ccccc3s2)c2nc3ccccc3s2)ccc1O | -18% | ? | ? | ?
Cc1cccc(-n2c(SCC(=O)c3c(N)n(C4CC4)c(=O)[nH]c3=O)nnc2N2CCOCC2)c1 | ? | 5.2µM* | 21 | 13%
COc1ccc2c(c1)c1ncn(Cc3ccco3)c(=O)c1n2C | ? | ? | -81* | 11µM*
O=C1C2C3C=CC(C3)C2C(=O)N1c1ccc(Cc2ccncc2)cc1 (centres undefined) | 4% | 47% | -67* | -28%
CCC(C)[C@@H](CN(N=O)[C@@H](Cc1ccccc1)CN(C)N=O)N(CCc1ccccc1)N=O (some centres undefined) | ? | ? | . | -27%
COc1ccc(-c2cc(CCCC(=O)NCCc3cc(OC)ccc3OC)no2)cc1 | ? | . | -20 | 10µM*
COc1ccc(NC(=O)CNC(=O)c2ccc([N+](=O)[O-])cc2)cc1 | 0% | ? | ? | 21%
COC(=O)c1cc2ccccc2c(-c2c(O)ccc3ccccc23)c1O | 9.3µM* | ? | -32 | 5%
O=C1CSC(=Nc2cccc([N+](=O)[O-])c2)N1 | -18% | 1.7µM* | 3 | 8%
Cc1ccccc1NC(=O)Nc1nnc(N2CCCCCC2)s1 | . | . | 36 | .
CCOc1ccc2nc(SCC(=O)N3c4ccccc4Sc4ccccc43)sc2c1 | 3% | -11% | -26 | 5%
CCOc1ccccc1CNC(=O)CCCn1c(=O)c2cccn2c2ccc(F)cc21 | . | . | 33 | .
O=C(Nc1nc(-c2ccccn2)cs1)Nc1ccc(F)cc1F | 1.5µM* | 1.7µM* | ? | ?
CCNc1ccc(C(=O)OCC(=O)NCc2ccc(C)cc2)cc1[N+](=O)[O-] | 0% | ? | -5 | -5%
O=C(Nc1nnc2n1CCS2)c1ccccc1 | . | . | -68* | .
COCc1cc(C)nc(SCC[N+](C)(C)CC(=O)Nc2ccccc2)c1C#N | ? | ? | -30 | 28%
CC1(c2nc3ccccc3[nH]2)CCC(=O)N1Cc1cccs1 (centres undefined) | . | . | -4 | .
COc1cccc(CN(C)C(=O)c2ccc(NC(=O)CC3SC(N4CCCC4)=NC3=O)cc2)c1OC (centres undefined) | ? | 6.6µM* | -13 | 5%
CCN(Cc1ccccc1)C(c1ccccn1)c1nnnn1C1CCCCC1 (centres undefined) | 12µM* | -32% | 0 | 11%
CC1CCC(C(C)C)C(OCC[N+](C)(C)C)C1 (centres undefined) | 3.7µM* | 15% | ? | 12%
COc1ccc(C2=Nn3c(nnc3-c3ccccc3C(F)(F)F)SC2)cc1OC1CCOC1 (centres undefined) | . | . | 13 | .
Cc1ccc(-c2cc(C(=O)Nc3ccc(S(=O)(=O)N4CC(C)OC(C)C4)cc3)[nH]n2)c(O)c1 (centres undefined) | 0.26µM* | 0.66µM* | ? | 4%
COc1ccc2c(c1OC)C(=O)OC2N1C(=O)CC[C@H]1C(=O)Nc1ccc(F)cc1F (some centres undefined) | 14% | -8% | 18 | 0.56µM*
CCN(CC)C(=O)CN(c1cc2c(cc1OC)oc1ccccc12)S(=O)(=O)c1ccccc1 | 9.3µM* | 10µM* | 24 | 10µM*
CCCc1n(CC(O)COC2CCCCC2)c2ccccc2[n+]1C (centres undefined) | 4.1µM* | -2% | -16 | -19%
N#C/C(=C\c1cn(CCOc2ccccc2F)c2ccccc12)C(=O)NCc1cccs1 | -7% | 26% | -7 | 6%

Screening data deposited in PubChem by National Center for Advancing Translational Sciences (NCATS).
